Assay results reported in PubChem BioAssay (NCI).
Compounds without any hit were thinned out: in the full panel of roughly 83,000, 20% have a hit.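 Assay: single dose, 48 h. Readout: percent growth (0 = no net growth; negative = cell death). Active: <10.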 Unmarked numbers belong to inactive results. Active and inactive are the calls of the source.

Tests used:
Assay in all cases: NCI-60 one-dose screen, 48 h (100 = growth as untreated, 0 = no growth, -100 = all killed)
Settings in all cases: 10 µM unless noted
[1] = system: T-47D breast
[2] = system: BT-549 breast
[3] = system: MDA-MB-435 melanoma
[4] = system: SW-620 colon
[5] = system: MCF7 breast
[6] = system: HCT-116 colon
[7] = system: HCC-2998 colon
[8] = system: KM12 colon

Row | Structure (SMILES) | growth [1] | growth [2] | growth [3] | growth [4] | growth [5] | growth [6] | growth [7] | growth [8]
1 | O=CN1N=C(c2ccc(Cl)cc2)CC1c1cccc(Nc2ccnc3cc(Cl)ccc23)c1 (stereo not given) | 11.8% | 7.26% (active) | 4.68% (active) | 27% | 11.3% | 7.72% (active) | 40.9% | 19.8%
2 | Nc1ccccc1-c1ccn[nH]1 | 93.5% | 91.2% | 93.2% | 96.7% | 100% | 92.7% | 97.2% | 82.3%
3 | COc1ccc(C(=O)/C=C/c2cccc(Nc3ccnc4cc(Cl)ccc34)c2)cc1 | 15.7% | 20.6% | 28.1% | 19% | 23.4% | 9.57% (active) | 68.8% | 53%
4 | C[C@]12CCC(=O)C=C1CCC1C2[C@@H](O)C[C@@]2(C)C1CC[C@]2(O)C(=O)COC(=O)CCC(=O)O (stereo not given in full) | 114% | 100% | 96.3% | 113% | 102% | 106% | 98% | 109%
5 | CCOC(CNCc1cc(C)c2[nH]c3ccccc3c2c1C)OCC | 84.9% | 76.4% | 92.3% | 95.1% | 81.3% | 53.5% | 45.1% | 94.4%
6 | CN[C@@H]1C(OC2[C@H](O[C@H]3[C@H](O)[C@@H](O)[C@H](N=C(N)N)[C@@H](O)[C@@H]3N=C(N)N)OC(C)[C@]2(O)CO)OC(CO)C(O)C1O (stereo not given in full) | 111% | 112% | 102% | 104% | 111% | 105% | 97.5% | 110%
7 | COC(=O)Nc1ccc2ccc3c(NC(=O)OC)ccc4ccc1c2c43 (tested in a mixture with another compound) | 49.6% | 63.2% | -22.3% (active) | 39.4% | 31.4% | 21.7% | 57.9% | 32.7%
8 | C(#Cc1ccccc1C#Cc1ccccn1)c1ccc(OCCCCCCOc2ccc(C#Cc3ccccc3C#Cc3ccccn3)cc2)cc1 | 36.5% | 39.6% | 25.6% | 62.6% | 21.1% | 38.4% | 58.8% | 37.1%
9 | Nc1nc(Nc2ccccc2SSc2ccccc2Nc2nc(N)nc(-c3cccc(Cl)c3)n2)nc(-c2cccc(Cl)c2)n1 | 68.9% | 94.3% | 101% | 104% | 82.8% | 90.9% | 110% | 77%
10 | O=C(O)C1CCN(S(=O)(=O)c2ccc(-c3ccccc3)cc2)CC1 | 107% | 109% | 120% | 98.2% | 101% | 112% | 93.6% | 111%
11 | O=C1Nc2ccc(Cl)cc2[C@@](C#CC2CC2)(C(F)(F)F)O1 | 70.4% | 117% | 88% | 107% | 105% | 82.9% | 108% | 86.1%
12 | COc1cnc2c(c1)C(=O)c1c-2n(CCCNC(C)C)c(=O)c2cc(F)ccc12 | -11.5% (active) | -17.9% (active) | -6.52% (active) | -8.49% (active) | -3% (active) | -76.5% (active) | -49.8% (active) | -17.7% (active)
13 | C[C@@H]1CN(c2nc3c(cc2F)c(=O)c(C(=O)O)cn3C(C)(C)C)C[C@H](C)N1 | 95.5% | 107% | 107% | 100% | 113% | 92.2% | 98.1% | 98.5%
14 | NS(=O)(=O)c1ccc(-n2ncc3c(SCc4ccccc4)ncnc32)cc1 | 91.6% | 91.6% | 106% | 95.5% | 98.7% | 82.7% | 127% | 94.1%
15 | Cc1ccc(S(=O)(=O)NCCN2c3nc4ccccc4cc3Sc3cc4ccccc4nc32)cc1 | 62.5% | 46.2% | 105% | 87.7% | 69% | 70.5% | 86.3% | 165%
16 | O=C1OC2(c3ccccc31)c1ccccc1-c1ccccc12 | 90.1% | 82.7% | -26.9% (active) | 78.4% | 52.4% | 54.4% | 88.4% | 51.6%
17 | CCCCCCCC[Si](OCC)(OCC)OCC | 96.2% | 99.1% | 109% | 105% | 98.3% | 101% | 105% | 103%
18 | CCCCCCCCCCN1CCC(N2CCCCC2)CC1 | -55.9% (active) | 37.5% | -25% (active) | -56.9% (active) | -60.8% (active) | -65.2% (active) | 14.8% | -6.35% (active)
19 | CCN(CC)CCOCC[C@H]1CC[C@H]2[C@@H]3[C@H](C)Cc4cc(OS(N)(=O)=O)ccc4[C@H]3CC[C@]12C | -46.4% (active) | -53.4% (active) | -63.7% (active) | -77.5% (active) | -63.1% (active) | -98.4% (active) | -92.7% (active) | -80.8% (active)
20 | COC(=O)[C@H](Cc1cn(C)cn1)NC(=O)[C@H](Cc1ccccc1)NC(=O)Nc1cc(C(F)(F)F)cc(C(F)(F)F)c1 | -55.3% [100 µM] (active) | -95.5% [100 µM] (active) | -85.4% [100 µM] (active) | -46.2% [100 µM] (active) | -60.8% [100 µM] (active) | -91.5% [100 µM] (active) | -86.9% [100 µM] (active) | -92.2% [100 µM] (active)
21 | CCOc1cc(/C=C/C(=O)C(C(=O)/C=C/c2ccc(OC(=O)CNc3nc4ccccc4[nH]3)c(OCC)c2)C(=O)CNc2nc3ccccc3[nH]2)ccc1OC(=O)CNc1nc2ccccc2[nH]1 | 37.3% | -31.3% (active) | -37.6% (active) | -71.4% (active) | 0.893% (active) | -61.3% (active) | -41.5% (active) | -70.8% (active)
22 | CC(=O)c1ccccc1NC(=O)C(C)(c1ccccc1)c1ccccc1 | 67.7% | 75.7% | 98.6% | 93.4% | 102% | 42.1% | 108% | 85%
23 | O=c1c2ccccc2c2nccn2c2cc(Cl)ccc12 | 84.6% | 89% | 94.5% | 80.7% | 122% | 76.4% | 67.3% | 150%
24 | O=C(/C=C/c1ccc([N+](=O)[O-])cc1)c1ccc2c3c(cccc13)CC2 | 69.1% | 84% | 97.8% | 47.1% | 22% | 38.6% | 79.3% | 72.5%
25 | Cc1cc2c(cc1C)[n+](Cc1ccc3ccccc3c1)cn2Cc1ccc2ccccc2c1 | -56.4% (active) | -86.9% (active) | -82.8% (active) | -84.1% (active) | -67.7% (active) | -96.4% (active) | -69.6% (active) | -85.3% (active)
